# Screening data (PubChem BioAssay)
# ASM inhibitor = inhibitors of human secretory acid sphingomyelinase. P17405. hit rate 0.006% among 340,000. Potency, µM (series often up to 57.5 µM), actives largely listed as inhibitors. placental ASM, HMU-PC fluorogenic substrate, 60 min
# Target sequence (P17405 47-631 limits assumed): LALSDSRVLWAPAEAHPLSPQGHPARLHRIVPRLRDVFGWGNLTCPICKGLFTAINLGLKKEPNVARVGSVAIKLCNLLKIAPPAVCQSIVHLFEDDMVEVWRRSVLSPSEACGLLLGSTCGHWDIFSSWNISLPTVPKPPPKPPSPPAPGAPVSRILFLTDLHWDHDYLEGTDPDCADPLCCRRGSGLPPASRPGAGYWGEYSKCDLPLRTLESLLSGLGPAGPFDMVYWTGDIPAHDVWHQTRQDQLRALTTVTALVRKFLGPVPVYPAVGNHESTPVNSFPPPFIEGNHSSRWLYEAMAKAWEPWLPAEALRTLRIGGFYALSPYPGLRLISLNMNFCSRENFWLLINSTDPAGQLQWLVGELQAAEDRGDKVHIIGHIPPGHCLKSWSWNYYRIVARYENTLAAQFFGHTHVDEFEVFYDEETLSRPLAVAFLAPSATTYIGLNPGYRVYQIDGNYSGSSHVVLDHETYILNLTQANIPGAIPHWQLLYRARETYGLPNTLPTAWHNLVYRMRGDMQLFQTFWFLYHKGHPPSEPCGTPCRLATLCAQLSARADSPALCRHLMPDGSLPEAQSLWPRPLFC
#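 qHTS format. ASM enzyme prepared from human placenta hydrolyses the fluorogenic substrate HMU-PC0 (9 uM final) over 60 min at 37 °C after a 10 min compound preincubation.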
# DT40 TDP1 no CPT = qHTS for Inhibitors of human tyrosyl-DNA phosphodiesterase 1 (TDP1): qHTS in cells in absence of CPT | DT40 Tdp1-/- hTDP1 cells, no CPT, ATP luminescence, 48 h | Potency, µM (titrated, usually from 46.2 µM), hits mostly inhibitors | hit rate 15% among 420,000 | AID 686978, 2013; further: nearly all actives have a fitted effect of over 55% in size
#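 DT40 Tdp1-/-;hTDP1 cells, no CPT (DMSO vehicle only), 400 cells/well; compounds pin-transferred; ≥48 hr, 37 °C; CellTiter-Glo 30 min RT dark, luminescence read.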
# IL-1B inflam inh = blocks inflammasome-driven IL-1 beta release; hit rate 4.7% among 360,000; AID 743279; activity change, % at 57.5 µM; THP-1 LPS/ATP IL-1B secretion, AlphaLISA, 16 h; active compounds read low; in the data active means activity change below about -50%; inconclusive means mostly about -30% to -49%
#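 Secreted IL-1B measured by AlphaLISA bead assay after 16 h compound exposure of THP-1 cells; compounds (final up to 57.5 uM) added 1 h before LPS (250 ng/mL) and ATP (1.25 mM) stimulation; lower signal means less secretion.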
# HepG2 tox-1 = counter-screen for TGF-b inhibitors: cytotoxicity in HepG2 cells; HepG2 CAGA-GFP viability, ATP luminescence, 18 h; Potency, µM (series often up to 46.1 µM), usual class: cytotoxic; hit rate 0.76% among 410,000; AID 588856
#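 HepG2 CAGA-GFP cells (1000/well, DMEM with 1% FBS) received compound, then TGF-beta at 500 pg/mL final, and were incubated 18 hours at 37 degrees C. Viability was read by CellTiter-Glo luminescence. Media-only wells were set as complete cell-killing and DMSO as no toxicity.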
# TGFb SMAD3 inh = inhibitors of TGF-b signaling | HepG2 CAGA-GFP TGF-b/SMAD3 reporter, GFP fluorescence, 18 h; TGF-beta stimulated, 500 pg/mL final | hit rate 1.2% among 410,000 | Potency, µM (highest dose often 46.1 µM), actives largely listed as inhibitors | AID 588855; further: nearly all actives have a fitted effect of over 65% in size
#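 Cell-based qHTS in HEPG2 carrying a CAGA-GFP Smad reporter; compounds added before 500 pg/mL final TGF-beta, 18 h incubation at 37 degrees C, GFP fluorescence quantified per cell by imaging cytometry.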
# DT40 TDP1 CPT = DT40-hTDP1 cell growth loss with CPT | hit rate 12% among 420,000 | AID 686979 | Potency, µM (doses to about 46.2 µM), hits mostly inhibitors | chicken DT40 Tdp1-/-;hTDP1 cells + 20 nM CPT, ATP luminescence, 48 h; further: nearly all actives have a fitted effect of over 55% in size
#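 Chicken DT40 Tdp1-/- cells stably complemented with human TDP1 were seeded at 400 cells/well in medium containing 20 nM camptothecin, exposed to pin-transferred compounds, and grown at 37 °C for at least 48 hr. Viability was read as ATP luminescence.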
# TGFb confirm = confirmation of TGF-b signaling inhibitors in HepG2 reporter cells. shares compounds with TGFb SMAD3 inh. HepG2 CAGA-GFP TGF-b reporter, GFP fluorescence, 18 h; cells stimulated with TGF-beta, 500 pg/mL. Potency, µM (top dose mostly 46.1 µM), usual class: inhibitors. hit rate 63% among 1,600. AID 720534; further: nearly all actives have a fitted effect of over 65% in size
# HepG2 tox-2 = counter-screen for TGF-b inhibitors: cytotoxicity in HepG2 cells | shares compounds with TGFb SMAD3 inh | HepG2 CAGA-GFP viability, ATP luminescence, 18 h; cells stimulated with TGF-beta, 500 pg/mL | Potency, µM (top dose mostly 46.1 µM), hits mostly inhibitors | hit rate 27% among 1,600 | AID 720535; further: nearly all actives have a fitted effect of over 70% in size
# CCL64 TGFb inh = TGF-b inhibition, CCL64 orthogonal assay; shares compounds with TGFb SMAD3 inh; CCL64 CAGA-GFP reporter, TGF-b stimulated, GFP fluorescence, 18 h; Potency, µM (doses to about 46.1 µM), most hits filed as inhibitors; hit rate 41% among 1,600; further: nearly all actives have a fitted effect of over 65% in size
# COP TGFb inh = blocks TGF-b signaling in HepG2 COP reporter. Potency, µM (doses to about 46.1 µM), hits mostly inhibitors. shares compounds with TGFb SMAD3 inh. HepG2 COP-GFP TGF-b reporter, GFP fluorescence, 18 h; cells stimulated by added recombinant TGF-beta. hit rate 3% among 1,600; further: nearly all actives have a fitted effect of over 70% in size
# A number is an active result; – = inactive; ? = inconclusive; · = no result shown; ! = not active in a repeat; [ ] = another dose, or the depositor's remark. Hits are enriched below; roughly 19% of the tested compounds scored in any of these assays. Unless noted, the call rests on the fitted dose curve; in most records, active means well fitted curve in the direction sought with a large enough effect; inconclusive means small, poorly fitted or top-dose-only effect, or another doubt; inactive means no such curve, though single readings can be large; an effect the other way counts as inactive or inconclusive.
SMILES,ASM inhibitor,DT40 TDP1 no CPT,IL-1B inflam inh,HepG2 tox-1,TGFb SMAD3 inh,DT40 TDP1 CPT,TGFb confirm,HepG2 tox-2,CCL64 TGFb inh,COP TGFb inh
O=C(NCc1ccco1)c1nc2c(nnn2Cc2ccccc2Cl)c(=O)[nH]1,–,?,–,–,2.82µM,?,5.8µM,?,8.2µM,–
Cc1ccc(Cc2c(-c3cccc(Cl)c3)nc3ccc(C)cn23)cc1,·,16.4µM,–,–,10µM,?,18.4µM,?,?,–
CCOc1ccc(-n2c(SCC(=O)Nc3ccccc3OC)nc3c(oc4ccccc43)c2=O)cc1,·,?,·,–,–,?,·,·,·,·
Cc1ccc(-n2c(C)c([N+](=O)[O-])c3ccc(O)c(CN(C)C)c32)cc1,–,?,?,–,–,?,·,·,·,·
O=C(CCC(=O)c1ccc(F)cc1)Nc1cccc(S(=O)(=O)Nc2cccc(Cl)c2)c1,–,23.1µM,–,–,12.6µM,14.6µM,?,?,?,–
Cc1ccccc1N1CCN(C(=O)NCc2cccc(Cl)c2)CC1,–,?,–,–,–,–,·,·,·,·
CC(=O)OCC(=O)Nc1ccc(SC(F)F)cc1,–,–,–,–,–,?,·,·,·,·
CC(Nc1nc(-c2ccc(Cl)cc2)cs1)c1nc2cc(Cl)c(N3CCCCC3)cc2n1CCOCCO (stereo not drawn),–,14.6µM,–,–,20µM,16.4µM,?,?,18.4µM,–
CC1C(=O)N(Cc2cn(Cc3ccco3)nn2)CCS(=O)(=O)N1Cc1ccc(-c2cccnc2)cc1 (stereo not drawn),·,?,?,–,–,?,·,·,·,·
CCOc1cc(/C=C2\COc3ccccc3C2=O)cc(Br)c1OCC(=O)N(C)C,–,4.61µM,-103.2,12.6µM,3.55µM,3.66µM,16.4µM,?,14.6µM,?
COc1ccccc1/C=C/C(=O)N1CCc2cc(OC)c(OC)cc2C1C (stereo not drawn),–,?,-70.0,–,14.1µM,?,11.6µM,?,–,–
CC(C)(C)OC(=O)N1CCC(c2c(C(=O)NC3CC3)cnn2-c2ccccc2)CC1,–,–,–,–,–,–,·,·,·,·
Cc1ccc(SC(C)C(=O)NCc2ccncc2)cc1 (stereo not drawn),–,–,–,–,?,?,?,–,–,–
COc1cc(-c2cccc(Cl)c2)cc2c1OCCN(C(=O)CCn1ccc(C)n1)C2,·,?,·,·,·,–[9.04 µM],·,·,·,·
Cc1cccc(C)c1N(CC(=O)Nc1cc(Cl)ccc1Oc1ccccc1)S(C)(=O)=O,–,?,–,–,?,?,?,–,–,–
COc1ccc(OCC(=O)Nc2ccc(N3CCN(Cc4ccccc4F)CC3)cc2)cc1,–,?,–,–,–,?,·,·,·,·
CCOc1ccc(NC(=O)c2sc3nc4n(c(=O)c3c2C)CCC4)cc1,–,–,–,–,–,?,·,·,·,·
COc1ccc(-c2cc3nc(NCC4CCCCC4)n(C)c(=O)c3s2)cc1OC,·,?,–,–,10µM,?,?,?,?,–
